Pf growth 96h – inhibits malaria parasite growth, 96 h; P. falciparum luciferase reporter growth, 96 h; Potency, µM (doses to about 28.7 µM), for the others: top-dose activity change, negative = inhibition, actives largely listed as inhibitors; 320,000 compounds, 6.9% hits; AID 504834; note: potency is the fitted concentration of half-maximal effect; % is set by controls: 0 for no effect and ±100 for the full control effect
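Two-generation exposure (96 h) targets delayed-death phenotype. Reporter parasites carrying integrated firefly luciferase, in red cells at 2% hematocrit and 0.05% parasitemia final, kept at 37 C, 5% CO2; luminescence loss indicates inhibition.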
Pf growth 48h – P. falciparum growth inhibition at 48 hours (one generation). P. falciparum luciferase growth in erythrocytes, 48 h. Potency, µM (doses to about 28.7 µM), without a hit: at the highest dose activity change, negative = inhibition, most hits filed as inhibitors. 310,000 compounds, 5.9% hits. AID 504832; note: potency is the fitted concentration of half-maximal effect; % is set by controls: 0 for no effect and ±100 for the full control effect
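Parasite viability was followed by luminescence of a genomically integrated firefly luciferase. Cultures held 0.1% parasitemia at 2% hematocrit (final), incubated under 5% CO2 at 37 C.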
HCV inh – inhibitors of hepatitis C virus infection; Huh7.5.1 HCVcc-Cre infection, luciferase reporter, 44 h; Potency, µM (top dose mostly 41.8 µM), without a hit: top-dose activity change, negative = inhibition, usual class: inhibitors; 340,000 compounds, 3.4% hits; AID 651820; note: potency is the fitted concentration of half-maximal effect; % is set by controls: 0 for no effect and ±100 for the full control effect
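Compounds are dispensed onto cells plated 4 h earlier at 1,000 per well, with HCVcc-Cre virus (about 0.5 moi) added next. Following 44 h of culture, luminescent signal is measured for 15 sec after 15 min with substrate at room temperature.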
Cycloheximide cs – affects cycloheximide protein synthesis inhibition readout, counter-screen. cell reporter, cycloheximide protein synthesis inhibition counterscreen. max response, %. 300,000 compounds, 12% hits. AID 2314; in the data active = max response mostly above about 13%, no sharp cut-off; inactive = mostly below about 14%; note: read at 38.3 µM for the half of the compounds with a filed dose; 0% is about no effect
AMA1 RON2 block – inhibitors of Plasmodium falciparum AMA1-RON2 interaction; AlphaScreen AMA1-biotinylated RON2 peptide binding; Potency, µM (titrated, usually from 58.2 µM), inactives show at the highest dose activity change, negative = inhibition, usual class: inhibitors; 360,000 compounds, 0.2% hits;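 note: potency is the fitted concentration of half-maximal effect; 0% = vehicle wells and -100% = peptide control; nearly all actives have a fitted effect of over 45% in size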
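AMA1 (3D7) with his tag at 25 nM final met compounds first, then biotinylated RON2 peptide at 25 nM; detection used donor plus acceptor beads, 10 µg/mL apiece, read by AlphaScreen after 30 min at room temperature.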
Shiga toxin inh – blocks Shiga toxin action in Vero cells; Vero cells, Shiga toxin protein synthesis inhibition reporter; inhibition, % at 38.7 µM; 290,000 compounds, 9.2% hits; AID 2315; in the data active = inhibition mostly above about 28%, no sharp cut-off; inactive = mostly below about 43%; note: 0% is about no effect
* marks the source's active call; other numbers are inactive results; ? = inconclusive; . = not tested or not shown; [ ] = another dose, or the depositor's remark. Shown are actives, neighbours in structure and some others; about 21% of the full set was active somewhere. Unless noted, calls come from the whole dose curve; as a rule, active = well fitted curve in the direction sought with a large enough effect; inconclusive = small, poorly fitted or top-dose-only effect, or another doubt; inactive = no such curve, though single readings can be large; an effect the other way counts as inactive or inconclusive.

SMILES	Pf growth 96h	Pf growth 48h	HCV inh	Cycloheximide cs	AMA1 RON2 block	Shiga toxin inh
O=C1NC[C@@H](CCCCN2C[C@H](Cc3ccccc3)N(CCc3ccc(O)cc3)C(=O)C2=O)N(Cc2ccccc2)C1=O	.	.	.	.	1%	.
CC(CN1CCN(C)CC1)OC(=O)c1ccc(Cl)cc1 (stereo not drawn)	?	-18%	?	4	-1%	36
COc1ccc2nc(NC(=O)CNS(=O)(=O)c3cccs3)sc2c1	-29%	.	0%	12	0%	10
COCCCn1c(SCC(=O)N2CCCC2=O)nc2ccccc2c1=O	.	.	.	.	-4%	.
O=C(NCc1nc2ccccc2[nH]1)c1ccc(Cl)c(S(=O)(=O)N2CCCC2)c1	24%	10µM*	0%	14*	5%	32
Cc1cc(Oc2cc(NN3CCCCC3)c([N+](=O)[O-])cc2[N+](=O)[O-])c(C(=O)c2ccccc2)cc1Cl	8.3µM*	?	-27%	-3	?	10
Cc1c(N)cc[n+](CC(=O)c2ccccc2)c1C	-3%	-30%	8.9µM*	-6	-18%	-10
COc1ccc2[nH]c(=O)c(-c3nnn(-c4ccc(F)cc4)n3)cc2c1	.	.	15%	.	-4%	.
O=C(c1cc(COc2c(F)cccc2F)on1)N1CCC(c2ccccc2F)C1 (stereo not drawn)	9.3µM*	20%	-10%	36*	-16%	90*
Cc1cccc(NC(=O)CN(C)C(=O)Cc2ccc(-c3ccccc3)cc2)c1C	.	.	.	.	8%	.
COc1cc(OC)c(OC)cc1CN(C)CC1CCCN(CCc2ccccc2F)C1 (stereo not drawn)	0%	?	14µM*	1	0%	-2
CCOc1ccc(CCNC(=O)c2cc(-c3ccccc3)c(N3CCOCC3)s2)cc1OCC	5%	?	?	-3	?	9
O=C(/C=C/c1cccc(Cl)c1)Nc1ccncc1	14%	-8%	-3%	38*	6%	53*
CCOC(=O)Oc1c(OC)cc(C(=O)O[C@H]2C[C@H]3CN4CCc5c([nH]c6cc(OC)ccc56)[C@@H]4C[C@H]3[C@@H](C(=O)OC)[C@@H]2OC)cc1OC	1.3µM*	1.6µM*	.	.	.	.
Cc1cc(NCCCn2ccnc2)n2ncc(-c3ccc(Cl)cc3)c2n1	-56%	-29%	7.1µM*	40*	21%	83*
Nc1ccn([C@@H]2O[C@H](C(=O)N3CCCN(Cc4cccs4)CC3)[C@@H](O)[C@H]2O)c(=O)n1	.	.	.	.	-2%	.
CCC(=O)N1c2ccccc2-c2nnc(SC)nc2OC1c1ccc(N(C)C)cc1 (stereo not drawn)	11%	2%	9%	-3	-12%	-10
CC(=O)N1N=C(c2cccc(Cl)c2)OC1c1cccc([N+](=O)[O-])c1 (stereo not drawn)	?	?	-6%	-3	-21%	-8
COc1ccc2nc(/N=C/c3c(C)[nH]n(-c4ccc(C)cc4)c3=O)sc2c1	?	34%	1%	17*	1%	14
COC(=O)c1ccc(/C=N/NC(=O)c2ccccc2Cl)cc1	24%	0%	7%	42*	-2%	47*
O=C1COc2ccc(C(=O)COC(=O)c3ncc(Cl)c(Cl)c3Cl)cc2N1	55%	44%	19%	.	0%	.
CN(C)c1ccc(C2C=C(c3ccc(Cl)cc3OC(F)F)Nc3ncnn32)cc1 (stereo not drawn)	112%	?	10µM*	-5	-1%	-2
CCn1cc(S(=O)(=O)N2CCN(c3ccc(Cl)cc3)CC2)cn1	-14%	50%	-9%	-1	14%	-5
O=C(CCN1C(=O)C2C3C=CC(C3)C2C1=O)Nc1ccccc1 (stereo not drawn)	5%	0%	25%	-1	0%	4
O=C(Nc1cccc(Cl)c1)c1cc(S(=O)(=O)N2CCOCC2)cs1	18%	?	?	-2	7%	4
SMILES	Pf growth 96h	Pf growth 48h	HCV inh	Cycloheximide cs	AMA1 RON2 block	Shiga toxin inh
CC(C)c1cc(CNC(=O)c2ccc(OC3CCN(Cc4ccccn4)CC3)cc2)on1	?	-2%	-1%	13	46%	-1
O=C(CSc1nnc(SCc2ccccc2)s1)N/N=C/c1ccc(Cl)cc1Cl	32%	1%	4%	-3	0%[2.32 µM]	-8
O=C(NCCCN1CCCC1=O)c1cccs1	53%	6%	25%	-2	11%	-4
CCOc1ccc(NC(=O)c2cccc(OC(=S)N3CCC(C)CC3)c2)cc1	12µM*	?	-7%	17*	4%	35
CCOC(=O)c1ccccc1NC(=S)N1CC(C)CC(C)C1 (stereo not drawn)	?	2.9µM*	-22%	-3	-6%[2.32 µM]	-3
CC(C)C(c1nnnn1Cc1ccccc1)N(CCCO)Cc1cc2cc3c(cc2[nH]c1=O)OCO3 (stereo not drawn)	45%	7.4µM*	-11%	-3	33%	-5
